# Experimental data taken from paper PMC4336329 (PLoS ONE, 2015).
# Among all 310,000 compounds or so, about 14,000 (4.5%) showed an effect of 50% or more. The effect is printed as a negative number. The sample holds strong results, similar compounds and a random draw of the others, so the mix is not that of the screen.
# Biological target: human ether-à-go-go-related gene (hERG) potassium channel (human, UniProt Q12809)
# Assay: primary screen, population patch clamp on CHO cells stably expressing hERG; higher = less effect of the substance
# 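Note: peak tail current of the secondary pulse compared with the same well before compound.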
# Chain of human ether-à-go-go-related gene (hERG) potassium channel (Q12809 whole entry, looked up): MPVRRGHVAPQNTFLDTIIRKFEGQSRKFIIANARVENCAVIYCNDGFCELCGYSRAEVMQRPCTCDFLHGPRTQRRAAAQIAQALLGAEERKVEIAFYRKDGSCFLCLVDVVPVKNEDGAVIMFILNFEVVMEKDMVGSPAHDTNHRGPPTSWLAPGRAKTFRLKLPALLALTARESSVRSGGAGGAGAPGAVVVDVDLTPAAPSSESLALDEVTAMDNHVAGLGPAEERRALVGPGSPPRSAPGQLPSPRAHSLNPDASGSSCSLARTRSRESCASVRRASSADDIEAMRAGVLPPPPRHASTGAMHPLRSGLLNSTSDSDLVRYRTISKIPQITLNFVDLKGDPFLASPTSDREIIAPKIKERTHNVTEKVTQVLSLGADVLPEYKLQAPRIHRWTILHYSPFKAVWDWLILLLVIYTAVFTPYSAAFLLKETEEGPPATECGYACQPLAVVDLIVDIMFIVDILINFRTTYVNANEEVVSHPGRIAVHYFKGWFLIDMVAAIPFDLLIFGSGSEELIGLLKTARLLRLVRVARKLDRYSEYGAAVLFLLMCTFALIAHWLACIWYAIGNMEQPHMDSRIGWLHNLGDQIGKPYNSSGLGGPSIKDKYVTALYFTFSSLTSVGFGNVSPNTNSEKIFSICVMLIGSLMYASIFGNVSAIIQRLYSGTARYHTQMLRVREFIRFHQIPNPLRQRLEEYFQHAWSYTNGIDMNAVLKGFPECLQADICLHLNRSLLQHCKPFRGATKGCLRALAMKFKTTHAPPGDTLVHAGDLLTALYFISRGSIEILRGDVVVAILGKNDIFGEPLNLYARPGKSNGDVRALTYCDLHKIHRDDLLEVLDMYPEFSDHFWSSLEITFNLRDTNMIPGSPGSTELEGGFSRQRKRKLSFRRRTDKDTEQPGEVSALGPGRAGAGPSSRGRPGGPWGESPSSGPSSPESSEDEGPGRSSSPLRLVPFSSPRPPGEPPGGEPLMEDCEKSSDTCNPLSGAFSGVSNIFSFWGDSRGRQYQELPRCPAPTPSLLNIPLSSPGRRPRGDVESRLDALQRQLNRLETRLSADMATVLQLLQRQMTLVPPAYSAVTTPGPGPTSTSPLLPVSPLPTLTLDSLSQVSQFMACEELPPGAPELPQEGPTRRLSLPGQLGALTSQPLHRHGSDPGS
row,SMILES,"hERG current change (%, negative = inhibition) at 10uM"
1,COCC1CCN(Cc2cn(C)nc2-c2cccc(Cl)c2)C1 (stereo not drawn),-2.21%
2,CCCCN1C(=O)c2ccc(C(=O)Nc3ccccc3N3CCOCC3)cc2C1=O,7.18%
3,Cc1cc2oc3ccc(NCCCn4ccnc4)cc3c(=O)c2cc1C,6.32%
4,CCOc1ccc(CN(C)CC(=O)NNC(=O)c2ccc(Cl)cc2)cc1OC,-60.3%
5,CCOc1ccc(CN2CCN(S(=O)(=O)c3ccc(NC(C)=O)cc3)CC2)cc1OC.O=C(O)C(=O)O,-35.4%
6,Cc1ccc(S(=O)(=O)N2CCC(=O)N(C(COCc3ccccc3)C(C)C)CC2)cc1 (stereo not drawn),-23.2%
7,CCOC(=O)N1CCN(C(=O)c2ccc3c(c2)sc2nc(-c4ccccc4)cn23)CC1,-49.3%
8,CCn1c(SCC(=O)C(C)(C)C)nnc1-c1cccnc1,-0.363%
9,O=C(CCCn1cnc([N+](=O)[O-])n1)Nc1cccc(O)c1,9.95%
10,O=C(c1ccccc1)c1cn[nH]c1-c1ccccc1O,5.65%
11,O=C(c1ccccc1Oc1ccccc1)N1CCN(c2ccc(F)cc2)CC1,-33.9%
12,CCN(CC)/C(N)=N/c1nc(C)cc(C)n1,7.16%
13,CC(=O)Nc1ccc(NS(=O)(=O)c2cc(Cl)ccc2Cl)cc1,-14.8%
14,O=C(/C=C/c1ccco1)NC(=S)Nc1ccc(O)c(-c2nc3ccccc3s2)c1,13.2%
15,Cc1ccc(-c2nc(CS(=O)CC(=O)NCCCN3CC(C)CC(C)C3)c(C)o2)cc1 (stereo not drawn),-19.9%
16,N#Cc1nc(COc2ccc(F)cc2)oc1N1CCCC1,-46.7%
17,COCCNC(=O)C(=O)NCC1OCCN1S(=O)(=O)c1ccc(C)cc1 (stereo not drawn),15.7%
18,N#CC1(c2ccccc2)CCCN1C(=O)c1ccc(Br)cc1 (stereo not drawn),-8.79%
19,Cc1ccc(NC(=O)N(C2=NCC(C)S2)c2ccccc2)cc1 (stereo not drawn),16.3%
20,O=C(NCC1CCCO1)c1ccc(COc2ccccc2)cc1 (stereo not drawn),-56.3%
21,CCCCSc1cc(C)nc(N)n1,-1.73%
22,CN(C)S(=O)(=O)c1ccc(NC(=O)COc2ncnc3sccc23)cc1,15.7%
23,CNC(=S)NC1CC2CCC(C1)N2Cc1ccccc1 (stereo not drawn),-16.5%

row,SMILES,"hERG current change (%, negative = inhibition) at 10uM"
1,COC(=O)CCC(=O)N1CCCC(CNS(=O)(=O)c2ccc(OC)cc2)C1 (stereo not drawn),39.4%
2,COc1ccccc1NC(=O)CCc1c(C)nc2c(-c3ccc(F)cc3)c(C)nn2c1C,-20.3%
3,CCCCN(C(=O)CCC(=O)Nc1cc(C)on1)C(C(=O)NC(C)(C)CC)c1cccc(OC)c1OC (stereo not drawn),1.4%
4,O=C(CSc1nnc(-c2ccco2)n1-c1ccccc1)NCc1ccc2c(c1)OCO2,-73.4%
5,O=C(NC1CC2CCCC(C1)N2Cc1cccs1)c1ccc([N+](=O)[O-])cc1 (stereo not drawn),-84.3%
6,Clc1cccc(Cl)c1OCCOCCNCc1ccccc1.O=C(O)C(=O)O,-31.2%
7,CC(C)C(c1nnnn1Cc1cccs1)N1CCN(C2CCCC2)CC1 (stereo not drawn),-30.9%
8,O=C(Cc1ccsc1)N1CCc2c([nH]c3ccccc23)C1c1ccccn1 (stereo not drawn),4.87%
9,c1ccc2c(c1)CC/C2=N/Nc1nc2ccccc2[nH]1,9.49%
10,Cc1nnc(SCC(=O)Nc2ccccc2)n1CCc1ccccc1,-33%
11,CCOC(=O)/C=C1\SCC(=O)N1CC(=O)NC(c1ccccc1)c1ccccc1,-52.2%
12,COc1ccc(N(C(=O)c2ccc(S(=O)(=O)N3CCCC3)cc2)C2C=CS(=O)(=O)C2)cc1 (stereo not drawn),-31.9%
13,CC(=O)N(C)c1ccc(NS(=O)(=O)Cc2ccccc2)cc1,-8.12%
14,CCCC(c1nnnn1Cc1cccs1)N1CCN(C2CCCC2)CC1.Cl (stereo not drawn),-29%
15,COc1ccc(CN2C3CCCC2CC(NC(=O)/C=C/c2ccccc2)C3)cc1 (stereo not drawn),-88%
16,O=[N+]([O-])c1cc(S(=O)(=O)N2CCCC2)ccc1OCCOc1ccccc1,-32.4%
17,O=C(CN1CCCCCC1)Nc1ccc(Br)cc1,-32.3%
18,COc1ccc(CNC2CCN(Cc3ccccc3)CC2)cc1,-54.2%
19,CCNC(=S)NNC(=O)CCc1nc2cc(Cl)ccc2n(Cc2ccccc2)c1=O,-54.7%
20,CCOc1ccc(C(C)(C)C)cc1S(=O)(=O)Nc1ccncc1,17%
21,COC(=O)c1cc(NC(=O)c2nccnc2C(=O)O)cc(C(=O)OC)c1,13.8%
22,COc1cccc(CC2(CO)CCCN(Cc3ccccc3-c3ccco3)C2)c1 (stereo not drawn),-75.8%
